Measured values from PubChem BioAssay.
Results filed as inconclusive are left out. Activity calls are given as the source filed them.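 How the source made its calls, unless noted: active means percent response above 42, roughly 3 SD of non-fluorescent test compounds; inactive means the rest.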

How the values were obtained:
[1] = yeast TOR pathway RPL19A-GFP modulators, primary screen, cell-based, S. cerevisiae, multiplex flow cytometry (AID 1862; in the data active means percent of DMSO control GFP below about 86%;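 further: lower values mimic rapamycin by blocking the RPL19A rise seen in DMSO cells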); settings: S. cerevisiae RPL19A-GFP strain, flow cytometry fluorescence, 3 h; at 10 µM; stronger effect = lower value
[2] = modulators of MEP2-GFP levels in yeast, primary screen, S. cerevisiae, multiplex flow cytometry (AID 1867;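 active means GFP response, as percent of the DMSO control, above the screen-wide mean plus 3 SD, about 139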;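 further: median GFP channel fluorescence of barcode-gated MEP2-GFP cells measured by flow cytometry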); settings: S. cerevisiae MEP2-GFP strain, 3 h, at 10 µM, stronger effect = higher value, 100% means same as DMSO wells
[3] = modulators of CIT2-GFP expression in yeast, primary screen, S. cerevisiae, GFP fusion, multiplex flow cytometry (AID 1870;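 active means percent response above a set limit, the screen-wide mean plus 3 SD, cut at about 130% in these data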;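 further: barcoded CIT2-GFP strain pooled with four other GFP strains with rapamycin as positive control; median GFP fluorescence per well over plate mean of DMSO wells so 100% = DMSO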); settings: 3 h, at 10 µM, stronger effect = higher value
[4] = modulators of LAP4-GFP expression in yeast, primary screen, S. cerevisiae, multiplex flow cytometry (AID 1873;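 active means GFP signal, as percent of the solvent control, above the screen mean plus 3 SD, about 149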); settings: 3 h, at 10 µM, stronger effect = higher value
[5] = modulators of AGP1-GFP expression in yeast TOR pathway, primary screen, cell-based, multiplex flow cytometry, S. cerevisiae (AID 1887;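 active means GFP signal above the screen-wide mean plus 3 SD, that is over about 124.5% of the solvent control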;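 further: AGP1-GFP fusion strain of S. cerevisiae within a five-strain barcoded multiplex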); settings: 3 h, at 10 µM, stronger effect = higher value
[6] = inhibitors of CD8+ T cell-vesicle binding, pilot screen, LFA-1/ICAM-1 modulator project, MLPCN validation set, flow cytometry (AID 2523;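 active means response below a set limit, under 55% cells CD8-positive and vesicle-bound, and CD8 cells' 90th-percentile brightness under 279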;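 on vesicle binding response: mean PE anti-B7-1 fluorescence of CD8+ cells relative to row control; 100% = QL9-loaded vesicles with DMSO vehicle in the same plate row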); settings: 2C mouse CD8+ T cells, at 7 µM, stronger effect = lower value; double positive events: measured here: CD8+/vesicle+ event percentage
[7] = target: Integrin beta-1 (Homo sapiens) + Integrin alpha-4 (Homo sapiens) (UniProt P13612+P05556); experiment: inhibition of HUTS-21 binding to VLA-4, pilot screen, VLA-4 allosteric modulator project, U937 cells, HUTS-21 mAb, flow cytometry, validation set (AID 2674;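 active means inhibition above 50%, about 3 SD of the validation set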;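 further: antibody binding induced by the VLA-4 ligand LDV present at three times its Kd; 0% = LDV ligand with antibody and no compound and 100% = antibody without LDV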); settings: HUTS-21 LIBS mAb binding, at 6.7 µM, stronger effect = higher value, binding induced by LDV ligand
[8] = superoxide lowering in aged yeast cells, pilot screen, validation compound set (AID 2706;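 active means superoxide response below 65% of plate, a cut near 3 SD across the whole screen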;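 further: yeast exposed to compound for one week at 30 degrees C before staining; 100% = mean of all compound wells on the same plate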); settings: S. cerevisiae aging, superoxide DHE fluorescence; at 10 µM; stronger effect = lower value
[9] = target: Beta-adrenergic receptor kinase 1 (Homo sapiens) (UniProt P25098); experiment: GRK2 binders displacing RNA aptamer, biochemical, validation, human GRK2, bead flow cytometry (AID 488806;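 active means aptamer binding inhibition above 30%, about 3 SD of noise from non-fluorescent compounds; inactive means inhibition at or below 30%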); settings: bead-bound GRK2, FAM-aptamer displacement, at 10 µM, stronger effect = higher value
[10] = target: Beta-2 adrenergic receptor (Homo sapiens) (UniProt P07550); experiment: beta2AR agonists driving receptor internalization, pilot screen, cell-based, FAP fluorogen, flow cytometry, validation set (AID 504459); settings: Am2.2-beta2AR cells, FAP surface receptor flow cytometry; at 10 µM; stronger effect = higher value;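 further: agonist-driven loss of surface beta2AR via internalization measured by FAP dye flow cytometry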
[11] = target: AP-2 complex subunit beta (Homo sapiens) (UniProt P63010); experiment: inhibitors of arrestin peptide binding to AP2, pilot screen, biochemical, validation set, GST-AP2 beads, flow cytometry (AID 504541;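 active means inhibition above 54%, about 3 SD of non-fluorescent compounds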;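 further: AP2 carries R879A mutation and is captured from E. coli lysate; bead-bound FITC arrestin peptide fluorescence measuring arrestin peptide binding to AP2; 0% = DMSO wells and 100% = excess unlabeled arrestin peptide control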); settings: FITC arrestin peptide, at 10 µM, stronger effect = higher value, AP2 beta2 appendage fragment, R879A mutant
[12] = yeast V-ATPase proton transport modulators, S. cerevisiae, pHLuorin, HTS validation (AID 504600; in the data active means response above about 15%;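 further: plate controls were DMSO for no effect and reference compound for full effect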); settings: S. cerevisiae pHLuorin cytosolic pH, at 10 µM, stronger effect = higher value
[13] = test system: anti-desmoglein-3 scFv antibody binding to human DSG3; experiment: inhibitors of anti-DSG3 scFv binding to DSG3, pilot screen, biochemical, validation compound set, bead-based, flow cytometry (AID 588368;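 active means binding below the plate cutoff, the plate median minus 3 SD, with a reading above zero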;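 further: signal is the median channel fluorescence of bead-bound GFP antibody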); settings: Protein G beads, DSG3-Fc, scFv-GFP binding, at 10 µM, stronger effect = lower value
[14] = inhibitors of fungal efflux pumps CDR1, CDR2, MDR1, pilot screen, validation compound set, multiplex, phenotypic (AID 588506;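 active means efflux inhibition above 0.42, the validation set average plus 4 SD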;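 further: Nile Red retained in cells so higher fluorescence means more efflux inhibition; 0 = negative control wells and 1 = enniatin B 25 µM full block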); settings: S. cerevisiae pump-expressing triplex, Nile Red efflux flow cytometry; at 10 µM; stronger effect = higher value; the pumps come from Candida albicans
[15] = target: ATP-binding cassette sub-family B member 6 (Homo sapiens) (UniProt Q9NP58); experiment: ABCB6 transporter inhibitors, pilot screen, K562-ABCB6 cells, flow cytometry, validation set (AID 588550;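 active means inhibition above the screen-wide mean plus 3 SD, about 51%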;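 further: 0% = DMSO wells and 100% = benzethonium chloride 70 µM positive control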); settings: K562-ABCB6 porphyrin accumulation, 1 h, at 10 µM, stronger effect = higher value
[16] = promoters of myeloid differentiation in arrested cells, primary screen, cell-based, GFP/MAC1 double positive, flow cytometry, validation set (AID 588685;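 active means differentiation response of at least 50%, scaled between solvent and reference control, from cells with both markers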;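 further: compound exposure lasts four days before antibody staining and flow analysis; 0% = DMSO wells and 100% = 5 µM fulvestrant positive control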); settings: ER-HoxA9 marrow cells, stronger effect = higher value, normalized: vehicle 0, fulvestrant 100

Sequence of Integrin beta-1 (Homo sapiens) + Integrin alpha-4 (Homo sapiens) (P05556 whole entry, looked up): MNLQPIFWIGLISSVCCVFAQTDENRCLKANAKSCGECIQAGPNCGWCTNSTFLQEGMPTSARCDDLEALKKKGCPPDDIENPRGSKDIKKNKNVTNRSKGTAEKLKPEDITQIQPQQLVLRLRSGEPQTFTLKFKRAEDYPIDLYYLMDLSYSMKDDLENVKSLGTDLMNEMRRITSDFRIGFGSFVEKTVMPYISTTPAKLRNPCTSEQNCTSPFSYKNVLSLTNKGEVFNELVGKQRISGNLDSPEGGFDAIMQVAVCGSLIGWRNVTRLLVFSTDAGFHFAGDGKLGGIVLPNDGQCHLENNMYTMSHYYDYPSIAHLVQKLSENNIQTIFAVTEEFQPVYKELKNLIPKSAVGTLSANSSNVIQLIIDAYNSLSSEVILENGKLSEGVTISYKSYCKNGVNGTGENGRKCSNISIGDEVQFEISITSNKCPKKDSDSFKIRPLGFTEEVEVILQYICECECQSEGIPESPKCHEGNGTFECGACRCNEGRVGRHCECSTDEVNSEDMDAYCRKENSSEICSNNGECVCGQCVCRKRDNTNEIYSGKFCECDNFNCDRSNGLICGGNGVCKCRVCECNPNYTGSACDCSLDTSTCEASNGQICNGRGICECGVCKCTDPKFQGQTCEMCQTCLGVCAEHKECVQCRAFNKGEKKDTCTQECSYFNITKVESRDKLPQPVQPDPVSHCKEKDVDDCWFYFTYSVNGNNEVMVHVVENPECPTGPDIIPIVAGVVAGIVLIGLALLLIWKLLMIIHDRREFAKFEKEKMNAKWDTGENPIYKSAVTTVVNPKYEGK
Sequence of Integrin beta-1 (Homo sapiens) + Integrin alpha-4 (Homo sapiens) (P13612 whole entry, looked up): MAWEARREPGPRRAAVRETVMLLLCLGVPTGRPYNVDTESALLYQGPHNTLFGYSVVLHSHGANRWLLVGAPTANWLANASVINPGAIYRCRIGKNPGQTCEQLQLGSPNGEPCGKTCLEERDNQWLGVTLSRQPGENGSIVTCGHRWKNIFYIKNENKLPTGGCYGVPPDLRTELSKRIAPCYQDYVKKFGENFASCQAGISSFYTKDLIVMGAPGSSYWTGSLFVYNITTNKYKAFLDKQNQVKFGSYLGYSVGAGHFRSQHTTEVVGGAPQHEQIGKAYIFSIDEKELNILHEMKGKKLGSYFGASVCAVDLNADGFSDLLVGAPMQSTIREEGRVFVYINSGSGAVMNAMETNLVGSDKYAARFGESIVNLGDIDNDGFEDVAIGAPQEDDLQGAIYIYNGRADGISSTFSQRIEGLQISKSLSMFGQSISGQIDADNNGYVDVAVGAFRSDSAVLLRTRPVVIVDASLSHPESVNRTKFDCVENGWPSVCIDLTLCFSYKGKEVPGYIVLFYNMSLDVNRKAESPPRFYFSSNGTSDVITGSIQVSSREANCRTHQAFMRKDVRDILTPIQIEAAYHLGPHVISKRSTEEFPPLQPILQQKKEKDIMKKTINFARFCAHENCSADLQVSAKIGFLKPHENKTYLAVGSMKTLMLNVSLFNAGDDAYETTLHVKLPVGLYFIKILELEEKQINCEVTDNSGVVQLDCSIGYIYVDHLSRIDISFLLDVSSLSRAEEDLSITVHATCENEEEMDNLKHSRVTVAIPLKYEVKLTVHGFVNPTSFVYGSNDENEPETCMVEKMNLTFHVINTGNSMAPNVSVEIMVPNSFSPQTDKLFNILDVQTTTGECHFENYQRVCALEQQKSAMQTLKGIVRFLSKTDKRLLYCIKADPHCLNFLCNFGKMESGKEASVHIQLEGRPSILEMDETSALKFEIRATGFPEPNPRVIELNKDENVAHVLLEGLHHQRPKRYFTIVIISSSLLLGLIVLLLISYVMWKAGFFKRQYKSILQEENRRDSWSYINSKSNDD
Sequence of Beta-adrenergic receptor kinase 1 (Homo sapiens) (P25098 whole entry, looked up): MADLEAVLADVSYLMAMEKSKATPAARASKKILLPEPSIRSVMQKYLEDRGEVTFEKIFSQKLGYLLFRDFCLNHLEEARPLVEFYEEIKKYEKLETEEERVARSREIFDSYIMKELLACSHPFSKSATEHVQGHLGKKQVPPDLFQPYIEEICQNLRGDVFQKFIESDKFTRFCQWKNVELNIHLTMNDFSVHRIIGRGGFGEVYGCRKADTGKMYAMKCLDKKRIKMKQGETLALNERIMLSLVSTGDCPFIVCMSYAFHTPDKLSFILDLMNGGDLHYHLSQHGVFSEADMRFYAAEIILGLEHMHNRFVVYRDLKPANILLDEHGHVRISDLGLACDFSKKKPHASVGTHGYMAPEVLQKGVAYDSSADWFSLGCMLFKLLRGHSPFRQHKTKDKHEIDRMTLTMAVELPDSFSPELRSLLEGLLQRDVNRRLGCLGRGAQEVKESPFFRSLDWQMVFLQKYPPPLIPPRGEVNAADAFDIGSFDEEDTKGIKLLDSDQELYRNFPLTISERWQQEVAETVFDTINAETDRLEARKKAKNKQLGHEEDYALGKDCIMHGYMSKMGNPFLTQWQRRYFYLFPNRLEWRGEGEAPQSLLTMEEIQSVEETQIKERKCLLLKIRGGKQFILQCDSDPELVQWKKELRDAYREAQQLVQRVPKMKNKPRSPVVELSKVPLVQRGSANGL
Sequence of AP-2 complex subunit beta (Homo sapiens) (P63010 whole entry, looked up, the tested form may be a part, one chain of several): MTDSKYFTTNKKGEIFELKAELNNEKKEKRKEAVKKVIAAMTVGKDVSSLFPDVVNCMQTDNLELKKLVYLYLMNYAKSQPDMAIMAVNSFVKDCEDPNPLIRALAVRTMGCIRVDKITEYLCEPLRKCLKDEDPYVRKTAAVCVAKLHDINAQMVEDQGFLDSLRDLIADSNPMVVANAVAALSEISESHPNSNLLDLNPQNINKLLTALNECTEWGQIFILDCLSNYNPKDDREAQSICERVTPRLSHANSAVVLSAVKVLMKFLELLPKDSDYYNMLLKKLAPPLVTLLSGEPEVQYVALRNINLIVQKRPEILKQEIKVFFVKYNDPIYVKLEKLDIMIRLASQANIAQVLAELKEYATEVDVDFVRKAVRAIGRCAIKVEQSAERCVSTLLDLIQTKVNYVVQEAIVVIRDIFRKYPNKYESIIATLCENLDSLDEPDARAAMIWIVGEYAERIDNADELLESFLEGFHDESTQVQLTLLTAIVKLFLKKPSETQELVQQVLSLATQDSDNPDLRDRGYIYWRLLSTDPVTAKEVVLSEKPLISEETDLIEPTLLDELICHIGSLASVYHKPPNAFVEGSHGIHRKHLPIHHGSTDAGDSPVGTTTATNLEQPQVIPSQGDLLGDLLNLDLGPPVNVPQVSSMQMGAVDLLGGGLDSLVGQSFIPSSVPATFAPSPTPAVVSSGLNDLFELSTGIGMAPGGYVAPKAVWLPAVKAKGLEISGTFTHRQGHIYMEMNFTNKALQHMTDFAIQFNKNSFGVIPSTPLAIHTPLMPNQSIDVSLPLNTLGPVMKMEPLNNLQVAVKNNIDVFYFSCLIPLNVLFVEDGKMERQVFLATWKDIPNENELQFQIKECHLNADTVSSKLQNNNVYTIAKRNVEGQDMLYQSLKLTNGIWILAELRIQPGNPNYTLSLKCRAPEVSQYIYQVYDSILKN
Sequence of ATP-binding cassette sub-family B member 6 (Homo sapiens) (Q9NP58 whole entry, looked up): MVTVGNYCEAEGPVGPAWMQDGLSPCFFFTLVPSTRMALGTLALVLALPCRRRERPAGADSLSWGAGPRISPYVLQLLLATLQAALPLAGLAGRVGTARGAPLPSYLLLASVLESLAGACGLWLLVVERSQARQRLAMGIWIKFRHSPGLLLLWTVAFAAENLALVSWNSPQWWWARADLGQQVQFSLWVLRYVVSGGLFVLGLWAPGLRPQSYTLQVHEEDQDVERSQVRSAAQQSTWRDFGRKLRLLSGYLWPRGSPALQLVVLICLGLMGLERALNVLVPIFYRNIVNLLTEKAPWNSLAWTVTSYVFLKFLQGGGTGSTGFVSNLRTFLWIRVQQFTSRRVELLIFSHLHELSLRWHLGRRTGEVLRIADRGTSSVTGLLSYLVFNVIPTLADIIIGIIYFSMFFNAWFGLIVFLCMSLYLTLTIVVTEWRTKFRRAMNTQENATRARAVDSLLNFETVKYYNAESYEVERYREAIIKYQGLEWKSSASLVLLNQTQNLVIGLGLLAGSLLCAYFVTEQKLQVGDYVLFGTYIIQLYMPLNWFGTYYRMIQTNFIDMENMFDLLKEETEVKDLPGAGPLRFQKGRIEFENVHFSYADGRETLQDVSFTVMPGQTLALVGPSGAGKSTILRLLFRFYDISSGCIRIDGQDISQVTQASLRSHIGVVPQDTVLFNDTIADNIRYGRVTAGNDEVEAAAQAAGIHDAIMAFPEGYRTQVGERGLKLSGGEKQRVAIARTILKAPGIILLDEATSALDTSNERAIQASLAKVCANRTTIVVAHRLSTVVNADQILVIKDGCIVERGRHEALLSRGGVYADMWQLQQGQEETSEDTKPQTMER
Sequence of Beta-2 adrenergic receptor (Homo sapiens) (P07550 whole entry, looked up): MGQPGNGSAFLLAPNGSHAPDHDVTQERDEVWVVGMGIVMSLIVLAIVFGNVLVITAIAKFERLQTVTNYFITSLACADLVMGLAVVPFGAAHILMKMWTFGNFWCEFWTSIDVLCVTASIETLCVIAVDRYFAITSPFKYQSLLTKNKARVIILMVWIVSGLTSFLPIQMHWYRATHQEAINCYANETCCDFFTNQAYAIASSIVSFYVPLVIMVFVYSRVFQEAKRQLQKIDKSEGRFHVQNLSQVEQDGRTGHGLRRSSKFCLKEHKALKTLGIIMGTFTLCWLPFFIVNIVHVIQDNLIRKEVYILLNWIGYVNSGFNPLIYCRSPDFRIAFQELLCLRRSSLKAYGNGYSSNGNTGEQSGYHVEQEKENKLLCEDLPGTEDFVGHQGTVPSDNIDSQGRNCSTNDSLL

| SMILES | percent of DMSO control GFP [1] | GFP response vs DMSO [2] | percent response of DMSO control [3] | GFP response vs DMSO [4] | GFP response, % of DMSO [5] | double positive events [6] [%] | vesicle binding response [6] | inhibition [7] | superoxide response (% of plate) [8] | aptamer binding inhibition [9] | response [10] | inhibition [11] | response [12] | binding (% of control) [13] | efflux inhibition (fraction of control) [14] | inhibition [15] | differentiation response [16] |
| --- | --- | --- | --- | --- | --- | --- | --- | --- | --- | --- | --- | --- | --- | --- | --- | --- | --- |
| Cn1nnnc1SCC1=C(C(=O)O)N2C(=O)[C@@H](NC(=O)[C@H](O)c3ccccc3)[C@H]2SC1 | 97.7% (inactive) | 115% (inactive) | 106% (inactive) | 90.2% (inactive) | 103% (inactive) | 67.4 | 318% (inactive) | 0.64% (inactive) | 86.1% (inactive) | 13% (inactive) | 3.85% (inactive) | 3.95% (inactive) | 1.15% (inactive) | 107% (inactive) | 0.3 (inactive) | 16% (inactive) | 15.6% (inactive) |
| Cc1[nH]nc(-c2ccc(O)cc2O)c1Oc1ccccc1 | 106% (inactive) | 100% (inactive) | 114% (inactive) | 93.3% (inactive) | 103% (inactive) | 61.9 | 53.1% (inactive) | 4.73% (inactive) | 95.8% (inactive) | 1% (inactive) | -4.61% (inactive) | -10.9% (inactive) | -4.45% (inactive) | 96.3% (inactive) | -0.32 (inactive) | 3% (inactive) | 8.06% (inactive) |
| Cc1cc(OCC(=O)C(C)(C)C)c2c(C)c(C)c(=O)oc2c1 | 102% (inactive) | 103% (inactive) | 94.8% (inactive) | 118% (inactive) | 98.8% (inactive) | 60.4 | 213% (inactive) | 2.3% (inactive) | 102% (inactive) | 7% (inactive) | -4.14% (inactive) | 27.4% (inactive) | -7.2% (inactive) | 101% (inactive) | 0.26 (inactive) | 3% (inactive) | 4% (inactive) |
| CN1CCN(C2=Nc3ccccc3Oc3ccc(Cl)cc32)CC1 | 101% (inactive) | 115% (inactive) | 111% (inactive) | 79.8% (inactive) | 100% (inactive) | 61.6 | 223% (inactive) | 4.52% (inactive) | 112% (inactive) | -9% (inactive) | -6.79% (inactive) | -13.5% (inactive) | 0.86% (inactive) | 109% (inactive) | 0.19 (inactive) | 14% (inactive) | -0.82% (inactive) |
| CC1(C)CC(=O)c2cnc(NC(=O)C3CCCC3)nc2C1 | 105% (inactive) | 96.2% (inactive) | 109% (inactive) | 80.8% (inactive) | 96.5% (inactive) | 61 | 442% (inactive) | 4.73% (inactive) | 95.1% (inactive) | 6% (inactive) | -15.9% (inactive) | -7.26% (inactive) | -0.99% (inactive) | 96.1% (inactive) | 0.36 (inactive) | -50% (inactive) | 10% (inactive) |
| COc1ccc(-c2c3c(=O)n(C)c(=O)n(C)c3cn2C2CCCCC2)cc1 | 95.2% (inactive) | 109% (inactive) | 88.2% (inactive) | 113% (inactive) | 92.6% (inactive) | 58.5 | 132% (inactive) | -14.1% (inactive) | 106% (inactive) | -1% (inactive) | 14.9% (inactive) | 1.05% (inactive) | 2.1% (inactive) | 95.5% (inactive) | 0.05 (inactive) | 9% (inactive) | -16.8% (inactive) |
| CC[C@H]1CN2CCc3cc(OC)c(OC)cc3[C@@H]2C[C@@H]1C[C@H]1NCCc2cc(OC)c(OC)cc21 | 110% (inactive) | 103% (inactive) | 94.5% (inactive) | 106% (inactive) | 99.9% (inactive) | 60.1 | 140% (inactive) | -27.9% (inactive) | 86.3% (inactive) | -7% (inactive) | 10.4% (inactive) | 3.93% (inactive) | -3.02% (inactive) | 106% (inactive) | -0.24 (inactive) | -66% (inactive) | 14.4% (inactive) |
| CN(C)CC/C=C1\c2ccccc2COc2ccccc21 | 96% (inactive) | 96.6% (inactive) | 90.5% (inactive) | 104% (inactive) | 109% (inactive) | 68.1 | 176% (inactive) | 20.2% (inactive) | 93.9% (inactive) | -3% (inactive) | 0.32% (inactive) | -7.94% (inactive) | 3.08% (inactive) | 79% (active) | -0.04 (inactive) | 6% (inactive) | -6.96% (inactive) |
| C/C=C/c1ccc(OCCCCN2CC(C)CC(C)C2)c(OC)c1 (stereo not given) | 102% (inactive) | 107% (inactive) | 106% (inactive) | 96.6% (inactive) | 97.2% (inactive) | 58.6 | 52.4% (inactive) | 8.88% (inactive) | 104% (inactive) | -1% (inactive) | -1.02% (inactive) | 39.6% (inactive) | -3.37% (inactive) | 99.7% (inactive) | 0.02 (inactive) | -10% (inactive) | -1.71% (inactive) |
| CC1Cc2ccccc2N1NC(=O)c1ccc(Cl)c(S(N)(=O)=O)c1 (stereo not given) | 105% (inactive) | 103% (inactive) | 105% (inactive) | 106% (inactive) | 114% (inactive) | 41.4 | 19.9% (active) | 3.14% (inactive) | 99.9% (inactive) | 1% (inactive) | -28.6% (inactive) | 7.39% (inactive) | 2.79% (inactive) | 99.5% (inactive) | 0.04 (inactive) | 7% (inactive) | 11.8% (inactive) |
